# According to PubChem BioAssay (Tox21):
# Results filed as inconclusive are left out. The source made the active and inactive calls. Unless noted, calls follow the shape of the full dose curve.
# Target: Nuclear receptor subfamily 1 group I member 2 (Homo sapiens) (UniProt O75469)
# Assay: CYP3A4 induction through human pregnane X receptor (PXR) by small molecules, qHTS assay (AID 1346984; active = well fitted curve in the direction sought with a large enough effect in the repeat runs; an effect the other way counts as inactive or inconclusive; also: nearly all actives have a fitted effect of over 40% in size)
# Conditions: DPX-2 HepG2 PXR, CYP3A4-luciferin luminescence, 24 h; series mostly up to 46.1 µM; activation: at the top concentration
# Method in brief: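 Cells (DPX-2; HepG2 with PXR element plus CYP3A4-promoter luciferase) settled 5hr, then were treated 24hr at 37C. A 3hr, 3uM-final Luciferin-IPA step preceded luminescence measurement with One-Glo.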
# % is scaled to controls: 0 for no effect and ±100 for the full control effect.
row,SMILES,activation
1,CN1CCC(O)(c2ccc(F)cc2)C(C(=O)c2ccc(F)cc2)C1 (centres undefined),-3.47% (inactive)
2,[O]=[Cd],-13.7% (inactive)
3,Cc1ncsc1CCCl,-3.12% (inactive)
4,O=C(CCCN1CCC(n2c(=O)[nH]c3ccccc32)CC1)c1ccc(F)cc1,-7.27% [at 20.6 µM] (inactive)
5,COC(=O)C(c1ccccc1)C1CCCCN1 (centres undefined),0.243% (inactive)
6,CCOC(=O)/C=C(C)/C=C/C[C@@H](C)CCCC(C)C,-2.31% (inactive)
7,NC(=O)c1cc([N+](=O)[O-])cc([N+](=O)[O-])c1,-6.38% (inactive)

# Target: Nuclear receptor subfamily 1 group I member 2 (Homo sapiens) (UniProt O75469)
# Assay: Human pregnane X receptor (PXR) activation by small molecules, qHTS assay (AID 1346985; active = well fitted curve in the direction sought with a large enough effect in the repeat runs; an effect the other way counts as inactive or inconclusive; also: nearly all actives have a fitted effect of over 40% in size)
# Conditions: DPX-2 HepG2 CYP3A4-luciferase, 24 h; series mostly up to 38.3 µM; activation: at the top concentration
# Method in brief: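 DPX-2 cells (HepG2 co-transfected with a PXR response element and a CYP3A4-promoter luciferase construct) were seeded at 2,000 per well, rested 5 hr at 37C, then exposed to DMSO-dissolved compounds for 24 hr. Activation was read as luciferase luminescence.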
row,SMILES,activation
1,CN1CCC(O)(c2ccc(F)cc2)C(C(=O)c2ccc(F)cc2)C1 (centres undefined),-3.53% (inactive)
2,[O]=[Cd],-5.71% (inactive)
3,Cc1ncsc1CCCl,3.81% (inactive)
4,O=C(CCCN1CCC(n2c(=O)[nH]c3ccccc32)CC1)c1ccc(F)cc1,22.9% [at 17.1 µM] (inactive)
5,COC(=O)C(c1ccccc1)C1CCCCN1 (centres undefined),-4.07% (inactive)
6,CCOC(=O)/C=C(C)/C=C/C[C@@H](C)CCCC(C)C,7.62% (inactive)
7,NC(=O)c1cc([N+](=O)[O-])cc([N+](=O)[O-])c1,2.1% (inactive)

# Target: Acetylcholinesterase (Homo sapiens) (UniProt P22303)
# Assay: Acetylcholinesterase (AChE) small molecule antagonists: colormetric cell-based qHTS assay (AID 1347395); also: nearly all actives have a fitted effect of over 30% in size; also: potency is read from the fitted curve at half-maximal effect
# Conditions: SH-SY5Y cells AChE activity, colorimetric (Ellman); series mostly up to 115 µM; activity, negative = inhibition: at the top concentration
# Method in brief: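 SH-SY5Y cells attached overnight, exposed to compound 30 min at 37 C, then given DTNB/acetylthiocholine; after 90 min at 37 C, colorimetric thiocholine read gives cellular AChE activity.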
# Chain of Acetylcholinesterase (Homo sapiens) (P22303 whole entry, looked up): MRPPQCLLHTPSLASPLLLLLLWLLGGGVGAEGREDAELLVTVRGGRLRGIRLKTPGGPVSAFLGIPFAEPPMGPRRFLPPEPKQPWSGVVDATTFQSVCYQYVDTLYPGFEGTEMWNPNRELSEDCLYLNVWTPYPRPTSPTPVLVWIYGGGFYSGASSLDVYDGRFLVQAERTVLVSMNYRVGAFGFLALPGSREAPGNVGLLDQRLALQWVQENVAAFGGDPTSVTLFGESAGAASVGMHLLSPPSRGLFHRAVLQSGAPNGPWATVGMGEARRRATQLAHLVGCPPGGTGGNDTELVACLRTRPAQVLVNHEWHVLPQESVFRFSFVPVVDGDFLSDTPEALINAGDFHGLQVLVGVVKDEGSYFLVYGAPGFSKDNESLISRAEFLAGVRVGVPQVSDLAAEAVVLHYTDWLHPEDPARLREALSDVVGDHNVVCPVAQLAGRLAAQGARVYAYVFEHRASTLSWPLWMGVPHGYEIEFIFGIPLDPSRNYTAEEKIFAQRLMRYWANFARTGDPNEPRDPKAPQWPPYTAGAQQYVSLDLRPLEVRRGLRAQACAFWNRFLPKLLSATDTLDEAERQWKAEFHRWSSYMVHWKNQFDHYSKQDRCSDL
SMILES,"activity, negative = inhibition",Potency
Fc1cc(Br)ccc1CBr,0.873% [at 52.9 µM] (inactive),
CCOP(=S)(Oc1cnc(C(C)(C)C)nc1)OC(C)C (centres undefined),,39.9 µM (active)
[As]#[In],4.37% (inactive),
C[C@]12CC[C@H]3[C@@H](CCC4=CC(=O)CC[C@@]43C)[C@@H]1CC[C@@H]2C(=O)O,1.62% [at 52.9 µM] (inactive),
CC1(C(=O)Nc2ccc(O)c(Cl)c2Cl)CCCCC1,0.558% (inactive),
CN1CCC(O)(c2ccc(F)cc2)C(C(=O)c2ccc(F)cc2)C1 (centres undefined),0.802% [at 52.9 µM] (inactive),
ClCCOCOCCCl,2.97% (inactive),
Cc1ccccc1CO[C@@H]1C[C@@]2(C(C)C)CC[C@]1(C)O2,-2.33% (inactive),
Cc1nnc2n1-c1sc(CCC(=O)N3CCOCC3)cc1C(c1ccccc1Cl)=NC2,1.5% [at 52.9 µM] (inactive),
CC1(C)CON(Cc2ccccc2Cl)C1=O,-0.606% (inactive),
CN(N=O)C(N)=O,2.52% (inactive),
O=C(NCO)NCO,2.61% (inactive),
CC(C)[N+](=O)[O-],0.716% (inactive),
[O]=[Cd],3.89% (inactive),
Nc1n[nH]c(N)n1,-4.36% (inactive),
Cc1ncsc1CCCl,-1.51% [at 52.9 µM] (inactive),
CNNC,0.205% (inactive),
O=[N+]([O-])c1cccc(O)c1,5.13% (inactive),

SMILES,"activity, negative = inhibition",Potency
CCC(Cl)[N+](=O)[O-] (centres undefined),1.3% (inactive),
O=[N+]([O-])c1ccc(CBr)cc1,-1.09% (inactive),
CC(C(O)c1ccccc1)N(C)C/C=C/c1ccccc1 (centres undefined),-1.35% [at 52.9 µM] (inactive),
O=C(O)c1cccc(Cl)c1,0.419% (inactive),
CCC1(c2ccccc2)C(=O)N=C(O)NC1=O (centres undefined),1.68% (inactive),
CC(C(=O)c1ccccc1)N(C)C (centres undefined),4.49% [at 52.9 µM] (inactive),
O=C(CCCN1CCC(n2c(=O)[nH]c3ccccc32)CC1)c1ccc(F)cc1,-5.46% [at 52.9 µM] (inactive),
CCOP(=S)(OCC)Oc1cc(-c2ccccc2)on1,,63.3 µM (active)
COC(=O)C(c1ccccc1)C1CCCCN1 (centres undefined),0.0957% (inactive),
CCOC(=O)C1(c2ccccc2)CCN(CCc2ccc(N)cc2)CC1,-0.617% [at 52.9 µM] (inactive),
COP(=S)(OC)Oc1c(Cl)cc(C)cc1Cl,0.205% (inactive),
CCOC(=O)/C=C(C)/C=C/C[C@@H](C)CCCC(C)C,1.86% (inactive),
O=[N+]([O-])c1cccc2cccnc12,-13.1% (inactive),
COC(C)(C)C,-3.79% (inactive),
COc1cc(C[C@@H](C)N)c(OC)cc1C,1.88% (inactive),
CC(CC(C#N)(c1ccccc1)c1ccccc1)N(C)C (centres undefined),3.79% (inactive),
O=[N+]([O-])c1ccc2c3c(cccc13)CC2,-14.8% (inactive),
